We go through eight compounds from PubChem BioAssay (NCATS).

Assay [1] in a line: Cell Viability - N2a (AID 540).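 Further: plate controls were DMSO alone for no effect and tamoxifen control for full effect; nearly all actives have a fitted effect of over 45% in size.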 The note with it: N2a mouse neuroblastoma cell viability; activity change, negative = cytotoxicity: at 92.2 µM (top of the series). The procedure, abridged: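 CellTiter-Glo ATP luminescence, read 20 min after reagent at room temperature, reported viability following 40 h compound treatment at 37 °C. N2a mouse neuroblastoma cells seeded 1500/well; Hill equation gave AC50.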

A short description of assay [2]: Cell Viability - SH-SY5Y (AID 544).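 Further: cells exposed to compound for 40 hours; 0% = DMSO alone and -100% = 100 µM tamoxifen; nearly all actives have a fitted effect of over 55% in size.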 The settings on record: SH-SY5Y neuroblastoma cell viability; viability change, negative = cytotoxic: at 92.2 µM (top of the series). The procedure, abridged:
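Cytotoxicity measured via ATP-dependent luciferase luminescence (CellTiter-Glo) following 40 h, 37 °C exposure of 1500 SH-SY5Y cells per well. Concentration-response data were fitted with the standard Hill equation to give AC50.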

Assay [3] is described as follows: Cell Viability - Renal Proximal Tubule (AID 545).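 Further: cells exposed to compound for 40 hours; 0% = DMSO only and -100% = 100 µM tamoxifen; nearly all actives have a fitted effect of over 40% in size.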 An outline of the steps: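 Viability taken as intracellular ATP (CellTiter-Glo luminescence) after 40 hr, 37 °C compound treatment of primary proximal tubule cells from rat kidney, 1000 cells/well; Hill-equation fits of qHTS concentration-response data gave AC50.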
The nature of assay [4]: Cell Viability - LYMP2-001 (AID 921). Further: nearly all actives have a fitted effect of over 70% in size. Further: potency means the concentration at half of the fitted maximal effect. The procedure, abridged:
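Cellular ATP loss read by luciferase luminescence after 24 h compound exposure at 37 C in complete medium. LYMP2-001 lymphoblastoid cells, 2500/well; qHTS concentration-response data fitted with Hill equation for AC50.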

The nature of assay [5]: Cell Viability - LYMP2-003 (AID 965).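 Further: cells exposed to compounds for 24 h before reading; nearly all actives have a fitted effect of over 50% in size.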 Further: potency means the concentration at half of the fitted maximal effect.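 On activity change, negative = cytotoxicity: 0% = DMSO only and full effect = 92 µM tetraoctylammonium bromide.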 The procedure, abridged: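 CellTiter-Glo luminescence quantified ATP loss after 24 h compound treatment of LYMP2-003 lymphoblastoid cells at 37 C. Titration series were fitted with the standard Hill equation to give AC50.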
Assay [6] in a line: Cell Viability - LYMP2-015 (AID 971). Further: nearly all actives have a fitted effect of over 55% in size. Further: potency means the concentration at half of the fitted maximal effect. An outline of the steps: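 Cytotoxicity readout: decrease in intracellular ATP (CellTiter-Glo luminescence) in 2500 LYMP2-015 lymphoblastoid cells/well after 24 h compound exposure at 37 C. Concentration-response data fitted with the standard Hill equation to give AC50.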
The nature of assay [7]: Cell Viability - LYMP2-019 (AID 973). Further: nearly all actives have a fitted effect of over 55% in size. Further: potency means the concentration at half of the fitted maximal effect.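 On activity change, negative = cytotoxicity: 0% = DMSO alone and full effect = 92 µM tetraoctylammonium bromide.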 The procedure, abridged: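 AC50 values come from Hill-equation fits of luminescent intracellular ATP (CellTiter-Glo, 30 min, room temperature) following 24 h compound exposure at 37 C. Cells: LYMP2-019 lymphoblastoid line, 2500 per well, in complete culture medium.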
Assay [8] in a line: Cell Viability - LYMP2-002 (AID 977).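 Further: plate controls were DMSO only for no effect and 92 µM tetraoctylammonium bromide for full effect.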 An outline of the steps: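 Human lymphoblastoid cells (2500/well) in complete medium were preincubated 5 hr at 37 C, then exposed to compounds for 24 hr at 37 C. Intracellular ATP was read by CellTiter-Glo luminescence; AC50 came from Hill-equation concentration-response fits.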
A short description of assay [9]: Cell Viability - LYMP2-008 (AID 980). Further: nearly all actives have a fitted effect of over 60% in size. Further: potency means the concentration at half of the fitted maximal effect. On activity change, negative = cytotoxicity: on the % scale 0 is the no-effect control and ±100 the full control effect. The procedure, abridged: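 Cytotoxicity determined from ATP-dependent luciferase luminescence (CellTiter-Glo) following 24 h compound exposure of human lymphoblastoid LYMP2-008 cells at 37 C. Concentration-response data fitted to the Hill equation to give AC50.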
Assay [10] is described as follows: Cell Viability - LYMP2-010 (AID 981). Further: nearly all actives have a fitted effect of over 55% in size. Further: potency means the concentration at half of the fitted maximal effect. The procedure, abridged:
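CellTiter-Glo ATP luminescence measured cytotoxicity after 24 h compound exposure at 37 C. LYMP2-010 cells were seeded at 2500/well, with tetraoctylammonium bromide as control; concentration-response curves gave AC50 values by the Hill equation.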

The nature of assay [11]: Cell Viability - LYMP2-012 (AID 982). Further: potency means the concentration at half of the fitted maximal effect.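 On activity change, negative = cytotoxicity: 0% = DMSO only and full loss = 92 µM tetraoctylammonium bromide.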
The nature of assay [12]: Cell Viability - LYMP2-020 (AID 986). Further: nearly all actives have a fitted effect of over 55% in size. Further: potency means the concentration at half of the fitted maximal effect. The procedure, abridged: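 Cytotoxicity in qHTS format: luminescent ATP readout from CellTiter-Glo after 24 h compound exposure at 37 C in complete medium. LYMP2-020 lymphoblastoid cells were seeded at 2500/well; concentration-response data fitted to the Hill equation for AC50.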
The nature of assay [13]: Cell Viability - LYMP2-022 (AID 987). Further: nearly all actives have a fitted effect of over 55% in size. Further: potency means the concentration at half of the fitted maximal effect.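 On viability change, negative = cytotoxic: 0% = DMSO alone and full effect = tetraoctylammonium bromide at 92 µM.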 An outline of the steps:
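Cytotoxicity read as decreased cellular ATP (CellTiter-Glo luminescence, 30 min room temperature) after 24 hours compound exposure of 2500 lymphoblastoid LYMP2-022 cells/well at 37 C. Concentration-response data fitted with standard Hill equation for AC50.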

Assay [14] is described as follows: Cell Viability - LYMP1-002 - Assay at 40 hr (AID 994).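 Further: 0% = DMSO only and full inhibition = 92 µM tetraoctylammonium bromide; nearly all actives have a fitted effect of over 60% in size.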 An outline of the steps: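 Cytotoxicity was read as loss of cellular ATP (CellTiter-Glo luminescence) after 40 hr compound exposure at 37 C of 2500 LYMP1-002 lymphoblastoid cells per well. Concentration-response data were fitted with the standard Hill equation to give AC50.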
The nature of assay [15]: qHTS assay for small molecule agonists of retinoid X receptor alpha signaling (AID 588544). The settings on record: HEK293T RXRa-UAS-bla, beta-lactamase reporter, 18 h; 530 nm emission.
Assay [16] is described as follows: qHTS assay for small molecule antagonists of retinoid X receptor alpha signaling (AID 588546; active means well fitted inhibition curve with a large enough effect in the signal ratio, with a control signal flat, not every such curve was filed as active; the % refers to the signal ratio;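 further: cells stimulated with 9-cis-retinoic acid as agonist; on the % scale 0 is the no-effect control and ±100 the full control effect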). The settings on record: HEK293T RXRa-UAS-bla, beta-lactamase ratio, antagonist mode; measured here: W530 green channel, cytotoxicity proxy. The procedure, abridged:
(§1)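 Beta-lactamase reporter inhibition, read as CCF4 fluorescence ratio (ex 405, em 460/530 nm) after 2 h at RT. HEK293T UAS-bla cells, 2500/well, were stimulated with 9-cis-RA at 500 or 100 nM final alongside test compound for 18 h at 37 C.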
(In general: Quantitative high-throughput screening tests each substance at several concentrations.)

The target in assay [17] is Retinoic acid receptor RXR-alpha (Homo sapiens) (UniProt P19793). Described as above. The note with it: HEK293T RXRa-UAS-bla, beta-lactamase ratio, antagonist mode. The procedure, abridged:
as §1

A short description of assay [18]: qHTS assay for small molecule antagonists of the retinoid-related orphan receptor gamma (ROR-gamma) signaling pathway - cell viability counter screen (AID 720652; active means well fitted curve in the direction sought with a large enough effect in the repeat runs; an effect the other way counts as inactive or inconclusive;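 further: compound exposure lasted 16 hr before ATP read; on the % scale 0 is the no-effect control and ±100 the full control effect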). The procedure, abridged: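 Cytotoxicity counter screen: intracellular ATP (CellTiter-Glo luminescence) measured in the doxycycline-induced CHO RORE-luciferase reporter line after 16 hr compound exposure at 37 C, 5% CO2.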

In assay [19] the target is Cytochrome P450 3A4 (Homo sapiens) (UniProt P08684). The experiment in a line: qHTS Assay for Inhibitors and Substrates of Cytochrome P450 3A4 (AID 884). Further: nearly all actives have a fitted effect of over 50% in size. Further: potency means the concentration at half of the fitted maximal effect. An outline of the steps: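 Luminescent readout of luciferin produced by CYP3A4 (20 nM) dealkylation of Luciferin-PPXE, 25 uM (its KM). NADPH-driven reaction ran 60 min at RT after 10 min compound preincubation; data scaled to 57 uM ketoconazole as 100% inhibition.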
Sequence of Cytochrome P450 3A4 (Homo sapiens) (P08684 whole entry, looked up): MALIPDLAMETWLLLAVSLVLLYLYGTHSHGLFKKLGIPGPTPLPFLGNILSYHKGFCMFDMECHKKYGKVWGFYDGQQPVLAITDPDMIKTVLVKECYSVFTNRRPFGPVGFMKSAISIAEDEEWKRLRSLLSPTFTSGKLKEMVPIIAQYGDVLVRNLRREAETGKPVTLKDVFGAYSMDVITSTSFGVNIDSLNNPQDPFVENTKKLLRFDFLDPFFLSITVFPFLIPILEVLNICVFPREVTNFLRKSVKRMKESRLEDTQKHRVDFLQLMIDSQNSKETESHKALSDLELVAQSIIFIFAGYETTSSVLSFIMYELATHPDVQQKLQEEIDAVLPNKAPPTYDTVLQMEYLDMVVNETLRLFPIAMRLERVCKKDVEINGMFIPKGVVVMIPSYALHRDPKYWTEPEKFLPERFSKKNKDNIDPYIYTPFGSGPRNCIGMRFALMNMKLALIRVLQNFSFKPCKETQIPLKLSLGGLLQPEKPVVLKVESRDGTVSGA

For assay [20], the target named is Tumor necrosis factor (Homo sapiens) (UniProt P01375). Description: qHTS assay to identify small molecules that stimulate Tumor Necrosis Factor-alpha (TNF-alpha) secretion (AID 651757; active means well fitted curve in the direction sought with a large enough effect in the signal ratio; the % refers to the signal ratio; further: 0% is about no effect). The procedure, abridged: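 Secreted TNF-alpha quantified by TR-FRET sandwich of two labeled anti-TNF-alpha antibodies, incubated 3 hr at room temperature. Preceded by 17 hr, 37 C compound treatment of THP-1 cells at 3000 cells/well.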
Sequence of Tumor necrosis factor (Homo sapiens) (P01375 whole entry, looked up): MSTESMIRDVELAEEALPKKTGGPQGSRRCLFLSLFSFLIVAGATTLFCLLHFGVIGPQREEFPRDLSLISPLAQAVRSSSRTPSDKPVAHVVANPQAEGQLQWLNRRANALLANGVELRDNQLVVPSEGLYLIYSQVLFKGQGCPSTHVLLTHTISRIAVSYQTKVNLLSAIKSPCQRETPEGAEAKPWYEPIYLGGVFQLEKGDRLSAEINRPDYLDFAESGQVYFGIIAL

Values joined by “and” are separate entries in the source; they are usually repeats but may differ in a detail not shown here. Equal entries are not always repeated. Records with an inconclusive call do not appear. Active and inactive are the calls of the source. Unless noted, the call rests on the fitted dose curve; in most records, active means well fitted curve in the direction sought with a large enough effect; inconclusive means small, poorly fitted or top-dose-only effect, or another doubt; inactive means no such curve, though single readings can be large; an effect the other way counts as inactive or inconclusive.

Sequence of Retinoic acid receptor RXR-alpha (Homo sapiens) (P19793 whole entry, looked up): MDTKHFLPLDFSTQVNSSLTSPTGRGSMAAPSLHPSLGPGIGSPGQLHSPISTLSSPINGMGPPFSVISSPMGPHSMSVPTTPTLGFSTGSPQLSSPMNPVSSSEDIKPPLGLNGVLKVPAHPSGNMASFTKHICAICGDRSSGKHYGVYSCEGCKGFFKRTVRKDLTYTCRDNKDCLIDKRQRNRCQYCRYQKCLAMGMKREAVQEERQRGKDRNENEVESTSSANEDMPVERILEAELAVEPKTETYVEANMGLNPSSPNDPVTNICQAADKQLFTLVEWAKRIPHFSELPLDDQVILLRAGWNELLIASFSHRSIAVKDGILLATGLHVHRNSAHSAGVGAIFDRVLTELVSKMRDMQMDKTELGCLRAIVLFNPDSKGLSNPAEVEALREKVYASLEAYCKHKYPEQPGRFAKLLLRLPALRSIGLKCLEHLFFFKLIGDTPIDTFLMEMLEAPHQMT

Consider `Nc1ccc(-c2ccc(N)cc2)cc1`, for which the Potency entry in assay [1], in assay [2], in assay [4], in [5], in [6] and in [7] was “inactive” each time. Moreover, the Potency result in assay [8], in assay [9], in assay [10], in [11], in assay [12] and in assay [13] was “inactive” each time. Moreover, the Potency result in [14] and in [18] was “inactive” throughout. Moreover, the call in [3] was inactive. The results for the max response in assay [15], in assay [16] and in assay [17] were -10.1%, -2.33% and 0.312% (inactive), respectively.

As for `OCCBr`, the Potency result in assay [1], in assay [2], in assay [19], in [4], in [5] and in assay [6] was “inactive” throughout. For the same compound, the Potency result in [7], in assay [8], in assay [9], in assay [10], in assay [11] and in [12] was “inactive” throughout. The Potency result in assay [13], in assay [14] and in assay [18] was “inactive” each time. Moreover, the outcome in assay [3] and in assay [20] was inactive. Further, the max response in assay [15] is 1.51%; in assay [16] it was 8.33%; in assay [17], 2.44% (inactive).

As for `O=[N+]([O-])c1ccc(Cl)cc1`, the Potency result in assay [1], in [2], in assay [19], in [4], in assay [5] and in assay [6] was “inactive” throughout. In addition, the Potency entry in assay [7], in assay [8], in assay [9], in assay [10], in assay [11] and in assay [12] was “inactive” each time. For the same compound, the Potency entry in [13], in assay [14] and in assay [18] was “inactive” throughout. In addition, the call in [3] and in assay [20] was inactive. Further, the max response in [15] was -17.3% and -9.79%; in assay [16], -1.92% and -4.79%; in assay [17], 5.21% (inactive) and -2.59% (inactive).

In the case of `O=[N+]([O-])c1cccc(O)c1`, the Potency entry in assay [2], in assay [19], in assay [4], in [5], in assay [6] and in [7] was “inactive” each time. For the same compound, the Potency entry in [8], in assay [9], in assay [10], in [11], in assay [12] and in [13] was “inactive” each time. In addition, the Potency entry in assay [14] and in assay [18] was “inactive” in each case. Besides, the call in assay [3] and in [20] was inactive. For the same compound, the values for the max response in assay [15], in assay [16] and in [17] were 0.893%, -2.66% and -5.97% (inactive), respectively.

On to `OC[P+](CO)(CO)CO`, for which the Potency entry in assay [1], in [2], in [19], in assay [14] and in assay [18] was “inactive” each time. Further, the call in assay [3] and in assay [20] was inactive. Further, the Potency in assay [4] was 15.8 µM (active); in assay [5], 25.1 µM (active); in [6] it was 15.8 µM (active); in assay [7], 15.8 µM (active); in [9] it was 39.8 µM (active); in [10], 20 µM (active). For the same compound, the Potency in assay [11] is 15.8 µM (active); in assay [12] it was 12.6 µM (active); in assay [13], 12.6 µM (active). Further, the max response in assay [16] is 5.58% and 5.35%; in assay [17], -5.42% (inactive) and -52.4% (inactive).

Turning to `CCCCCc1cc(O)cc(O)c1`, the Potency result in [1], in assay [2], in [4], in assay [5], in [6] and in assay [7] was “inactive” in each case. Besides, the Potency entry in assay [8], in assay [9], in assay [10], in [11], in assay [12] and in [13] was “inactive” each time. In addition, the Potency result in assay [14] was “inactive”. In addition, the result in assay [3] and in assay [20] was inactive. The Potency in assay [19] is 12.6 µM (active). In addition, the results for the max response in assay [15], in [16] and in assay [17] were 0.917%, -2.02% and -16.8% (inactive), respectively.

As to `C/C=C/C=O`, the Potency entry in assay [1], in assay [2], in assay [19], in assay [4], in assay [5] and in assay [6] was “inactive” each time. Besides, the Potency result in [7], in assay [8], in [9], in assay [10], in assay [11] and in assay [12] was “inactive” in each case. For the same compound, the Potency result in [13], in assay [14] and in [18] was “inactive” in each case. Moreover, the compound was called inactive in assay [3] and in assay [20]. Also, in assay [15], the max response was -18.6%.

Regarding `Nc1c(Cl)cc([N+](=O)[O-])cc1Cl`, the Potency entry in assay [2], in assay [19], in assay [4], in assay [5], in assay [6] and in assay [7] was “inactive” throughout. Besides, the Potency result in [8], in assay [9], in assay [10], in [11], in assay [12] and in [13] was “inactive” in each case. Further, the Potency entry in assay [14] and in assay [18] was “inactive” each time. Besides, the compound was called inactive in assay [3] and in assay [20]. For the same compound, the max response was -1.27% and -9.53% in assay [15]; 7.55% and -9.5% in [16]; 5.54% (inactive) and -6.63% (inactive) in [17].
